The values that follow come from the supplement of paper PMC3842684.

The subject of assay [1] is P. falciparum NF54-pfs16-GFP early (I-III) stage gametocytes. As to the kind of experiment: relative % inhibition of viable gametocyte number; higher = more gametocytocidal. Particulars: stage: early (I-III) gametocyte, incubation 72 h. The method, boiled down: (§1)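 Viable gametocytes were counted by confocal imaging as elongated GFP objects carrying MitoTracker Red signal above a cut-off, after 72 h of compound exposure (5 or 0.5 µM) at 37°C in 5% CO2 and 5% O2 and overnight staining. The NF54 pfs16-GFP gametocytes had been magnet-isolated at early (I/IIa, day 2) or late (day 8) stage and plated at 10% parasitaemia, 0.1% haematocrit in 384-well poly-D-lysine imaging plates. Relative inhibition was normalised to vehicle and positive-control wells within each plate.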

The test system of assay [2] is P. falciparum NF54-pfs16-GFP late (IV-V) stage gametocytes. The assay is described as above. Particulars: stage: late (IV-V) gametocyte, incubation 72 h. In short, it runs like this: as §1

For `CCCCCCC(O)(c1ccc(F)cc1)C(CN1CCOCC1)c1ccccc1` (stereo not given), the relative % inhibition in assay [1] (0.5 µM) is -0.0307%; in assay [1] (5 µM), 47.2%; in assay [2] (0.5 µM), 8.28%; in assay [2] (5 µM), 33.1%.

As for `CN(C)CCCNc1c2ccccc2nc2ccccc12`, the relative % inhibition in assay [1] (0.5 µM) is 85.1%; in assay [1] (5 µM) it was 101%; in assay [2] (0.5 µM), 57.9%; in assay [2] (5 µM), 101%.

Take `O=C(Nc1ccc(Br)cc1)Nc1cccc(Cl)c1`: the relative % inhibition in assay [1] (0.5 µM) was 20%; in assay [1] (5 µM), 26.8%; in assay [2] (0.5 µM) it was -8.75%; in assay [2] (5 µM), -6.59%.

With `CCn1c(SCC(=O)Nc2cc(C(F)(F)F)ccc2Cl)nc2ccccc2c1=O`, the relative % inhibition in assay [1] (0.5 µM) is 27.2%; in assay [1] (5 µM) it was 5.95%; in assay [2] (0.5 µM), 5.8%; in assay [2] (5 µM) it was -6.79%.

On to `CCN(CC)CCCNc1ccnc2cc3ccccc3cc12`, for which the relative % inhibition in assay [1] (0.5 µM) was 11%; in assay [1] (5 µM) it was -7.44%; in assay [2] (0.5 µM) it was -7.72%; in assay [2] (5 µM) it was -8.3%.

In the case of `Cc1ccc(C)c(Cn2c(N3CCC(C(=O)NCc4cccs4)CC3)nc3ccccc32)c1`, the relative % inhibition turned out to be 13.8% in assay [1] (0.5 µM), 39.4% in assay [1] (5 µM), 6.18% in assay [2] (0.5 µM) and 31.6% in assay [2] (5 µM).

For `c1ccc(CNc2nc(Nc3ccccc3)nc3ccccc23)cc1`, the relative % inhibition in assay [1] (0.5 µM) stood at 65.9%; in assay [1] (5 µM) it was 97%; in assay [2] (0.5 µM) it was 57.9%; in assay [2] (5 µM), 86.1%.

On to `COc1ccc(C2=C(c3ccc(OC)cc3)C3(c4ccccc4)C(=O)C2(c2ccccc2)C2C(=O)N(c4ccc(C)cc4)C(=O)C23)cc1` (stereo not given), for which the relative % inhibition in assay [1] (0.5 µM) came to 60.3%; in assay [1] (5 µM), 84.7%; in assay [2] (0.5 µM), 34.3%; in assay [2] (5 µM) it was 28.5%.

As to `COc1ccc(-c2nc(N3CCN(C(=O)C4CCCCC4)CC3)c3c4c(sc3n2)CCCC4)cc1`, the relative % inhibition in assay [1] (0.5 µM) was -24.1%; in assay [1] (5 µM), 55.7%; in assay [2] (0.5 µM), 92.2%; in assay [2] (5 µM), 86.8%.

`Cc1ccc(NC(=O)Nc2cccc(Cl)c2)cc1F`: the relative % inhibition in assay [1] (0.5 µM) was 11%; in assay [1] (5 µM), 28.9%; in assay [2] (0.5 µM), -16%; in assay [2] (5 µM) it was 21.8%.

Take `Clc1cc(Br)ccc1-c1ccc(CNCC2CCNCC2)o1`: the relative % inhibition in assay [1] (0.5 µM) was 92.6%; in assay [1] (5 µM), 100%; in assay [2] (0.5 µM), 36.1%; in assay [2] (5 µM), 89.9%.

For `Cc1ccccc1OCCSc1nc2ccc(NC(=O)c3cccs3)cc2s1`, the relative % inhibition in assay [1] (0.5 µM) was 11.4%; in assay [1] (5 µM), 19.4%; in assay [2] (0.5 µM) it was 18.1%; in assay [2] (5 µM) it was 35.8%.

For `OC(CNCc1ccccc1)Cn1c2ccccc2c2ccccc21` (stereo not given), the relative % inhibition in assay [1] (0.5 µM) came out at 0.736%; in assay [1] (5 µM), 89.9%; in assay [2] (0.5 µM), 21.5%; in assay [2] (5 µM), 84.7%.

Turning to `O=C(NCc1ccco1)C1CCN(S(=O)(=O)c2ccc(Br)cc2)CC1`, the relative % inhibition in assay [1] (0.5 µM) was -6.48%; in assay [1] (5 µM), -2.56%; in assay [2] (0.5 µM), 29%; in assay [2] (5 µM) it was 51.5%.

For the molecule `CCOc1ccccc1CN1CCc2nc3cc(C(C)(C)C)nn3c(O)c2C1`, the relative % inhibition in assay [1] (0.5 µM) is -6.1%; in assay [1] (5 µM), -4.88%; in assay [2] (0.5 µM) it was 66.3%; in assay [2] (5 µM), 76.6%.
